Results filed as inconclusive are left out. The source made the active and inactive calls. Rule for the calls, unless noted: active = hit-call score of the fitted dose curve at least 0.9, where 1 is the maximum; inconclusive = response in the unintended direction; inactive = score below 0.9.
What was measured:
[1] = TOX21_p53_BLA_p2_viability: Viability Assessment in the Tox21 HCT-116 p53 Agonism Beta-lactamase Assay, Phase 2 (AID 2283591);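 note: compound exposure lasted 16 h at 37 °C; actives lower the ATP signal meaning cytotoxicity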
Method in brief: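 HCT116 p53-bla cells, 4000/well, dosed after 5 h plating (217-fold dilution of DMSO stocks) and incubated 16 h at 37C. Viability taken as cellular ATP by CellTiter-Glo luminescence after 30 min RT; signal loss marks cytotoxicity.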

[2] = biological target: Cellular tumor antigen p53 (Homo sapiens) (UniProt P04637); assay: TOX21_p53_BLA_p2_ratio: Tox21 HCT-116 p53 Agonism Beta-lactamase Assay, Ratio, Phase 2 (AID 2283592)
Chain of Cellular tumor antigen p53 (Homo sapiens) (P04637 whole entry, looked up): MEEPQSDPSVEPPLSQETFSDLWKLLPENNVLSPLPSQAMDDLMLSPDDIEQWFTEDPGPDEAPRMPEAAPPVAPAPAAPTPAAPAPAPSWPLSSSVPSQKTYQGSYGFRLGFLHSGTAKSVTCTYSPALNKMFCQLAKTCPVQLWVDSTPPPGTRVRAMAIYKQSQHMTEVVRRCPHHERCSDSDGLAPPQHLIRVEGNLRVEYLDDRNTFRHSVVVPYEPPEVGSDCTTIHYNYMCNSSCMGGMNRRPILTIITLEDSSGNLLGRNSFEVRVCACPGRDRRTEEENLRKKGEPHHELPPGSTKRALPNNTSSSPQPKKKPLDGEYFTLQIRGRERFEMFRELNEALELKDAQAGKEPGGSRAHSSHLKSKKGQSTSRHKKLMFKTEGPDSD
Method in brief: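 Read-out is the blue/green (460/530 nm, 405 nm excitation) ratio after 2 h CCF4-AM loading, fitted as gain versus DMSO. Compounds, pinned at 217-fold dilution from DMSO stocks, stayed 16 h on HCT-116 beta-lactamase reporter cells seeded 5 h earlier.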

[3] = TOX21_p53_BLA_p3_viability: Viability Assessment in the Tox21 HCT-116 p53 Agonism Beta-lactamase Assay, Phase 3 (AID 2283593);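 note: cells exposed to compound for 16 h before reading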
Method in brief: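 HCT116 cells, 4000/well, dosed 5 h after plating by pin transfer (217-fold dilution from DMSO stock) and incubated 16 h at 37C, 5% CO2. Viability read as ATP luminescence with CellTiter-Glo after 30 min at room temperature.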

[4] = biological target: Cellular tumor antigen p53 (Homo sapiens) (UniProt P04637); assay: TOX21_p53_BLA_p3_ratio: Tox21 HCT-116 p53 Agonism Beta-lactamase Assay, Ratio, Phase 3 (AID 2283596)
Method in brief: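 Cells were seeded at 4000/well, rested 5 h at 37C, then dosed with DMSO compound solutions (217-fold dilution) for 16 h. CCF4-AM substrate was loaded for 2 h at room temperature, and the 460/530 nm emission ratio was fitted for gain of signal versus DMSO.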

[5] = TOX21_p53_BLA_p4_viability: Viability Assessment in the Tox21 HCT-116 p53 Agonism Beta-lactamase Assay, Phase 4 (AID 2283597);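 note: hits lower the luminescence signal meaning cytotoxicity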
Method in brief: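 Cytotoxicity as reduced cellular ATP (CellTiter-Glo luminescence, 30 min room temperature), measured in the same wells following the CCF4 FRET p53 reading. Human HCT-116 cells received compounds in DMSO (217-fold dilution) for 16 h.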

[6] = biological target: Cellular tumor antigen p53 (Homo sapiens) (UniProt P04637); assay: TOX21_p53_BLA_p5_ratio: Tox21 HCT-116 p53 Agonism Beta-lactamase Assay, Ratio, Phase 5 (AID 2283599)
Method in brief: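 HCT-116 p53-bla cells (4000/well) plated 5 h, dosed with compound (217-fold DMSO dilution) for 16 h at 37 C; CCF4-AM substrate 2 h at room temperature. Activity is the 460/530 nm emission ratio (405 nm excitation), fitted in gain-of-signal direction versus DMSO.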

[7] = biological target: Cellular tumor antigen p53 (Homo sapiens) (UniProt P04637); assay: TOX21_p53_BLA_p4_ratio: Tox21 HCT-116 p53 Agonism Beta-lactamase Assay, Ratio, Phase 4 (AID 2283601)
Method in brief: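 HCT-116 p53 beta-lactamase reporter cells (4000/well) preincubated 5 h, then compound (217-fold dilution of DMSO stock) for 16 h at 37C. CCF4-AM substrate added 2 h at room temperature; 460/530 nm emission ratio fitted upward versus DMSO.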

[8] = TOX21_p53_BLA_p5_viability: Viability Assessment in the Tox21 HCT-116 p53 Agonism Beta-lactamase Assay, Phase 5 (AID 2283600)
Method in brief: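 Viability came from CellTiter-Glo ATP luminescence, read after 30 min at room temperature. Before this, HCT-116 p53-bla cells (4000/well) had 16 hours of compound exposure at 37C, with DMSO stocks diluted 217-fold on transfer.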

[9] = system: Brachyury (BRA) Protein Expression, Deisenroth Lab, TBXT (gene 6862); assay: CCTE_Deisenroth_DEVTOX-GLR_legacy_Bra: (Legacy) CCTE's DevTox GLR-Endo Assay Evaluation of Brachyury (BRA) Protein Expression, Deisenroth Lab (AID 2284329; active = hit-call score of the fitted dose curve at least 0.9, where 1 is the maximum; inactive = score below 0.9)
Method in brief: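 Readout: percent Bra+ cells by high-content fluorescence imaging, Bra+ meaning mean intensity 5x BMAD over pluripotent control median. RUES2-GLR cells dosed twice over 48 h differentiation; DMSO-control median subtracted before concentration-response fitting.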

[10] = CCTE_Deisenroth_DEVTOX-GLR_legacy_CellCount: (Legacy) Viability Assessment in CCTE's DevTox GLR-Endo Assay, Deisenroth Lab (AID 2284331; active = hit-call score of the fitted dose curve at least 0.9, where 1 is the maximum; inactive = score below 0.9); conditions: actives raise or lower the signal
Method in brief: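 Human pluripotent RUES2-GLR cells differentiated 48 h with two 24-h-interval exposures, 10-point 1 nM–200 uM series, 0.2% DMSO. Fixed nuclei counted by high-content imaging (5 fields/well); bidirectional fit vs DMSO, n≥4.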

[11] = system: SRY-box transcription factor 17 (SOX17) Protein Expression, Deisenroth Lab, SOX17 (gene 64321); assay: CCTE_Deisenroth_DEVTOX-GLR_legacy_Sox17: (Legacy) CCTE's DevTox GLR-Endo Assay Evaluation of SRY-box transcription factor 17 (SOX17) Protein Expression, Deisenroth Lab (AID 2284341; active = hit-call score of the fitted dose curve at least 0.9, where 1 is the maximum; inactive = score below 0.9); conditions: actives raise or lower the signal
Method in brief: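 RUES2-GLR human pluripotent cells differentiated toward endoderm for 48 h, dosed twice at 24 h intervals (1 nM–200 uM, 10 points). Imaging gives % SOX17+ cells (intensity >5x BMAD above pluripotent control median); bidirectional fit versus 0.2% DMSO.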

[12] = system: SRY-box transcription factor 2 (SOX2) Protein Expression, Deisenroth Lab, SOX2 (gene 6657); assay: CCTE_Deisenroth_DEVTOX-GLR_legacy_Sox2: (Legacy) CCTE's DevTox GLR-Endo Assay Evaluation of SRY-box transcription factor 2 (SOX2) Protein Expression, Deisenroth Lab (AID 2284346; active = hit-call score of the fitted dose curve at least 0.9, where 1 is the maximum; inactive = score below 0.9)
Method in brief: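 Read-out: fraction of Sox2+ cells by high-content fluorescence imaging of fixed RUES2-GLR cells after 48 h differentiation with two 24 h-spaced exposures. Positivity cutoff 5x BMAD above endoderm control median; 0.2% DMSO median subtracted.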

[13] = system: SRY-box transcription factor 2 (SOX2) Protein Expression, Deisenroth Lab, SOX2 (gene 6657); assay: CCTE_Deisenroth_DEVTOX-GLR_Endo_SOX2: CCTE's DevTox GLR-Endo Assay Evaluation of SRY-box transcription factor 2 (SOX2) Protein Expression, Deisenroth Lab (AID 2284412)
Method in brief: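 Endpoint is percent SOX2-positive cells (SOX2+ count/total cells) minus 0.2% DMSO control, from high-content imaging of fixed, nuclear-stained RUES2-GLR cells. Dosing twice at 24 h intervals over 48 h differentiation, 1 nM–200 uM in 10 points.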

[14] = system: SRY-box transcription factor 17 (SOX17) Protein Expression, Deisenroth Lab, SOX17 (gene 64321); assay: CCTE_Deisenroth_DEVTOX-GLR_Endo_SOX17: CCTE's DevTox GLR-Endo Assay Evaluation of SRY-box transcription factor 17 (SOX17) Protein Expression, Deisenroth Lab (AID 2284413; active = hit-call score of the fitted dose curve at least 0.9, where 1 is the maximum; inactive = score below 0.9)
Method in brief: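 Human RUES2-GLR cells carrying an inducible fluorescent reporter are differentiated in defined media for 48 h and dosed twice, 24 h apart. After fixation and nuclear staining, imaging yields SOX17+ cell percentage relative to 0.2% DMSO-treated differentiated cells.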

[15] = system: Brachyury (BRA) Protein Expression, TBXT (gene 6862); assay: CCTE_Deisenroth_DEVTOX-GLR_Endo_BRA: CCTE's DevTox GLR-Endo Assay Evaluation of Brachyury (BRA) Protein Expression, Deisenroth Lab (AID 2284417; active = hit-call score of the fitted dose curve at least 0.9, where 1 is the maximum; inactive = score below 0.9)
Method in brief: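 RUES2-GLR pluripotent cells differentiated 48 h with two chemical exposures 24 h apart, 10-point range 1 nM - 200 uM. Percentage of BRA+ cells per total count by high-content imaging, minus 0.2% DMSO control.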

[16] = CCTE_Deisenroth_DEVTOX-GLR_Endo_CellCount: Viability Assessment in CCTE's DevTox GLR-Endo Assay, Deisenroth Lab (AID 2284420; active = hit-call score of the fitted dose curve at least 0.9, where 1 is the maximum; inactive = score below 0.9)
Method in brief: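 Percent change in nuclear-stain cell counts versus 0.2% DMSO, from high-content imaging over 5 fields per well. Over a 48 h endoderm differentiation, RUES2-GLR cells received two doses 24 h apart across a 1 nM–200 uM series, with n=4.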

[17] = system: SRY-box transcription factor 2 (SOX2) Protein Expression, Deisenroth Lab, SOX2 (gene 6657); assay: CCTE_Deisenroth_DEVTOX-GLR_Pluri_SOX2: CCTE's DevTox GLR-Pluri Assay Evaluation of SRY-box transcription factor 2 (SOX2) Protein Expression, Deisenroth Lab (AID 2284428; active = hit-call score of the fitted dose curve at least 0.9, where 1 is the maximum; inactive = score below 0.9)
Method in brief: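 Percent SOX2+ cells (SOX2+ count per total cells, fluorescent imaging) in RUES2-GLR human pluripotent line, expressed relative to 0.2% DMSO. Compounds dosed twice at 24 h intervals during 48 h, 1 nM - 200 uM, 10 concentrations.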

[18] = system: Brachyury (BRA) Protein Expression, Deisenroth Lab, TBXT (gene 6862); assay: CCTE_Deisenroth_DEVTOX-GLR_Pluri_BRA: CCTE's DevTox GLR-Pluri Assay Evaluation of Brachyury (BRA) Protein Expression, Deisenroth Lab (AID 2284429)
Method in brief: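 RUES2-GLR reporter line; 48 h mesoderm differentiation; two exposures, 24 h apart; 1 nM - 200 uM, 10 points; nuclear stain, high-content imaging, 5 fields/well; endpoint = %BRA+ cells of total count minus 0.2% DMSO; n=4.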

[19] = CCTE_Deisenroth_DEVTOX-GLR_Pluri_CellCount: Viability Assessment in CCTE's DevTox GLR-Pluri Assay Evaluation of Total Cell Counts, Deisenroth Lab (AID 2284430; active = hit-call score of the fitted dose curve at least 0.9, where 1 is the maximum; inactive = score below 0.9)
Method in brief: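 Cytotoxicity readout: fluorescent nuclei counts by high-content imaging, expressed as percent change relative to 0.2% DMSO. Human RUES2-GLR pluripotent line differentiated 48 h, dosed twice at 24-h intervals across 1 nM - 200 uM (10 points).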

With CNC(=O)c1ccccc1Sc1ccc2c(/C=C/c3ccccn3)n[nH]c2c1 the outcome [1] was “inactive”, the AC50 [2] was 922 nM (active) and the outcome [3] was “inactive”. The AC50 [4] was 1.02 µM (active), the outcome [5] was “inactive” and the AC50 [6] was 894 nM (active). For the same compound, the AC50 [7] was 738 nM (active).

For C[S+](C)CCC(N)C(=O)O (configuration not stated), the outcome [1] was “inactive”, the outcome [2] was “inactive” and the outcome [3] was “inactive”. The outcome [4] was “inactive”, the outcome [5] was “inactive” and the outcome [8] was “inactive”.

In the case of CC(C)NNC(=O)c1ccncc1, the outcome [1] is reported as “inactive”, the outcome [2] is reported as “inactive” and the outcome [3] is reported as “inactive”. The outcome [4] was “inactive”, the outcome [5] was “inactive” and the outcome [8] was “inactive”. For the same compound, the outcome [7] was “inactive”.

In the case of Cc1ccc(NC(=O)c2ccc(CN3CCN(C)CC3)cc2)cc1Nc1nccc(-c2cccnc2)n1, the outcome [1] is reported as “inactive”, the outcome [2] is reported as “inactive” and the outcome [3] is reported as “inactive”. The outcome [4] was “inactive”, the outcome [5] was “inactive” and the outcome [6] was “inactive”. The outcome [7] was “inactive”, the AC50 [9] was 20.1 µM (active) and the AC50 [10] was 15.9 µM (active). The AC50 [11] was 16.5 µM (active), the AC50 [12] was 19.3 µM (active) and the AC50 [13] was 25.6 µM (active). The AC50 [14] was 14.2 µM (active), the AC50 [15] was 22.7 µM (active) and the AC50 [16] was 15.8 µM (active). For the same compound, the AC50 [17] was 15.7 µM (active), the AC50 [18] was 23.2 µM (active) and the AC50 [19] was 22.4 µM (active).

For CC(C(=O)O)c1ccc(C2CCCCC2)c2ccccc12 (configuration not stated), the outcome [1] was “inactive”, the outcome [2] was “inactive” and the outcome [3] was “inactive”. For the same compound, the outcome [4] was “inactive”, the AC50 [5] was 31.1 µM (active) and the outcome [6] was “inactive”. The outcome [7] was “inactive”.

In the case of C[C@@H]1CN(CCCn2c3ccccc3c3ccccc32)C[C@H](C)N1, the outcome [1] is reported as “inactive”, the outcome [2] is reported as “inactive” and the outcome [3] is reported as “inactive”. For the same compound, the outcome [4] was “inactive”, the AC50 [5] was 28.9 µM (active) and the outcome [6] was “inactive”. For the same compound, the outcome [7] was “inactive”.

Reference: PubChem BioAssay (EPA / NIEHS)
